Assay results taken from PubChem BioAssay (EPA / NIEHS).
Values joined by “and” are separate entries in the source; they are usually repeats but may differ in a detail not shown here. Identical values can stand only once. Active and inactive are the calls of the source. The calls were made as follows: active = hit-call score of the fitted dose curve at least 0.9, where 1 is the maximum; inactive = score below 0.9.

read-out: Decorin, DCN (gene 1634); experiment: BSK_MyoF_Decorin: BioMAP Diversity Plus: MyoF Assay for Decorin Biomarker Activity (AID 2284265); settings: primary human lung fibroblasts
Procedure: BSK_MyoF is a cell-based, multiplexed-readout assay that uses lung fibroblasts, […], with measurements taken at 24 hours after chemical dosing in a microplate: 96-well plate.BSK_MyoF_Decorin is an assay component measured in the BSK_MyoF assay. It measures Decorin antibody related to regulation of gene expression using ELISA technology.Data from the assay component BSK_MyoF_Decorin was analyzed at the endpoint, BSK_MyoF_Decorin, in the positive analysis fitting direction relative to DMSO as the negative control and baseline of activity. Using a type of binding reporter, gain or loss-of-signal activity can be used to understand protein changes. To generalize the intended target to other relatable targets, this assay endpoint is annotated to the 'cell adhesion molecules' intended target family, where the subfamily is 'decorin'.
The levels of cell surface (or secreted, indicated by the prefix "s") biomarker endpoints were measured by ELISA. Overt cytotoxicity to cells in confluent adherent cultures (all systems other than the BT system) was assessed by measuring total protein levels using sulforhodamine B (SRB) staining in parallel cultures at the time of biomarker measurements, indicated as SRB endpoints. For proliferation assays for adherent cell types, individual cell types are cultured at sub-confluence and relative cell numbers quantified by SRB staining at time points optimized for each system (48 h: 3C and CASM3C systems; 72 h: BT and HDF3CGF systems; 96 h: SAg system). SRB was performed by staining cells with 0.1% SRB after fixation with 10% TCA and reading wells at 560 nm.Viability and proliferation of PBMC (T cells) was quantified by Alamar Blue reduction for the SAg and BT systems. For PBMC viability (referred to as PBMC Cytotoxicity within the assay endpoint names), cells were plated (75,000/well in a 96-well plate) and then chemical samples added for 1 h before addition of activators, SEB and TSST-1 (20 ng/mL final concentration each). Cells were incubated for 90 h. Then, Alamar Blue (20 uL/well) (Invitrogen, Cat DAL1100) was added for 6 h, and the plates were read with a fluorescence microplate reader at 546/580 nm (excitation/emission). For PBMC proliferation, cells were plated and activated as above but incubated for only 16 h prior to addition of Alamar Blue. Plates were read after 6 h.

Row | SMILES | outcome | AC50
1 | CCCCCCCO | inactive | 
2 | C=CC(=O)OCC(C)OCC(C)OCC(C)OC(=O)C=C (stereo not given) |  | 20 µM (active)
3 | C=CC(=O)OCCCCCCOC(=O)C=C | inactive | 
4 | CC(C)CCCCCOC(=O)CS | inactive | 
5 | CCCCCCCCCCCC(C)=O | inactive | 
6 | COc1ccc(C(=O)/C(Br)=C\C(=O)O)cc1 | inactive | 
7 | CCOC(=O)C1=NOC(c2ccccc2)(c2ccccc2)C1 | inactive | 
8 | C=C(C)C(=O)OCCCCCCCCCCCC | inactive | 
9 | Oc1ccc(/C=C/c2cc(O)cc(O)c2)cc1 | inactive | 
10 | CC/C=C\C/C=C\C/C=C\CCCCCCCC(=O)OC | inactive | 
11 | Fc1ccc(Br)cc1 | inactive | 
12 | CC1=CC=C(C(C)C)CC1 | inactive | 
13 | CCC1(C)C(=O)N(Cl)C(=O)N1Cl (stereo not given) | inactive | 
14 | COc1ccc(C(=O)c2ccccc2)c(O)c1 | inactive | 
15 | CC/C=C\CCOC(=O)c1ccccc1O |  | 20 µM (active)
16 | O=C1CCCCCCCCCCC1 | inactive | 
17 | CCCCC1C(=O)N(c2ccccc2)N(c2ccccc2)C1=O | inactive | 
18 | C=CCCCCCCCCC=O | inactive | 
19 | CC(Cl)COP(=O)(OCC(C)Cl)OCC(C)Cl (stereo not given) | inactive | 
20 | C[N+](C)(C)CCCNS(=O)(=O)C(F)(F)C(F)(F)C(F)(F)C(F)(F)C(F)(F)C(F)(F)C(F)(F)C(F)(F)F |  | 9.66 µM (active) and 11.2 µM (active)

Row | SMILES | outcome | AC50
21 | CC(c1cc(C(C)(C)C)cc(C(C)(C)C)c1O)c1cc(C(C)(C)C)cc(C(C)(C)C)c1O | inactive | 
22 | CC(C)[N+](C)(CCOC(=O)C1c2ccccc2Oc2ccccc21)C(C)C | inactive | 
23 | O=C(Oc1ccccc1)c1ccccc1C(=O)Oc1ccccc1 | inactive | 
24 | CCCCCCOC(=O)CCCCC(=O)OCCCCCC | inactive | 
25 | CCNc1nc(NC(C)(C)C)nc(OC)n1 | inactive | 
26 | C=CC(=O)NC(C)(C)C | inactive | 
27 | O=C(O)C(F)(F)C(F)(F)C(F)(F)C(F)(F)C(=O)O | inactive | 
28 | C=CC(=O)NCOCCCC | inactive | 
29 | c1ccc2sc(SSN3CCOCC3)nc2c1 | inactive | 
30 | CC=C(C)C=CC=C(C)C | inactive | 
31 | COC(OC)(C(=O)c1ccccc1)c1ccccc1 | inactive | 
32 | CCc1cccc(C)c1N(C(=O)CS(=O)(=O)O)C(C)COC (stereo not given) | inactive | 
33 | O=C(Cl)c1c(Cl)c(Cl)c(C(=O)Cl)c(Cl)c1Cl | inactive | 
34 | CCCCCC1=CCCC1=O | inactive | 
35 | Cc1c(O)cccc1O | inactive | 
36 | Nc1cccc(N)n1 | inactive | 
37 | C=CC(=O)OCCCCCCCC(C)C | inactive | 
38 | O=C1CCCCCCCCCCCN1 | inactive | 
39 | CCCCCCC=O | inactive | 
40 | CCOC(=O)/C=C\C(=O)OCC | inactive | 
